Test results as given in PubChem BioAssay AID686979 (National Center for Advancing Translational Sciences (NCATS), 2013).
Several values for one entry are separate records, joined by “and”; a condition that tells them apart may be missing. Equal entries are not always repeated. In all, about 420,000 compounds went through this assay and about 50,000 (12%) were called active. Entries that show only a call come without a potency. Roughly 26% stayed inconclusive and do not appear here. Many of the other results were omitted from the sample, so actives are more common in it than they were. Unmarked numbers belong to inactive results. Calls come from the whole dose curve; as a rule, active = well fitted inhibition curve with a large enough effect; inconclusive = small, poorly fitted or top-dose-only effect; inactive = flat fitted curve, though single readings scatter.

Assay: qHTS for Inhibitors of human tyrosyl-DNA phosphodiesterase 1 (TDP1): qHTS in cells in presence of CPT; note: nearly all actives have a fitted effect of over 55% in size
Details: chicken DT40 Tdp1-/-;hTDP1 cells + 20 nM CPT, ATP luminescence, 48 h; series mostly up to 46.2 µM
In short: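 Chicken DT40 Tdp1-/- cells complemented with human TDP1, 400 cells/well, exposed to compounds plus 20 nM camptothecin for at least 48 h at 37 C; viability read as ATP content by CellTiter-Glo luminescence.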
Potency is the fitted concentration of half-maximal effect.

Which Potency does the source give for `COc1cccc(NC(=O)N2CCCC2C(=O)NC2CCCCC2)c1` (stereo not given) here?
Its Potency is “inactive”.

Which Potency does the source give for `COc1ccc(C(CNC(=O)CSc2ccccc2)N2CCOCC2)cc1` (stereo not given) here?
The Potency was “inactive”.

For `O=C(N/N=C/c1ccccc1O)/C(=C/c1ccccc1)CCO`, which Potency is on record?
Its Potency is 3.26 µM (active).

For `COc1ccccc1N1CCN(C(CNC(=O)C(=O)NCc2ccc(C)cc2)c2cccnc2)CC1` (stereo not given), which Potency is on record?
The Potency was 4.61 µM (active).

Which Potency does the source give for `O=C(CNC(=O)c1cccnc1)N/N=C/c1cccnc1` here?
Its Potency is “inactive”.

With `CCc1ccc(S(=O)(=O)c2nnn3c2nc(NCc2ccccc2OC)c2cc(Cl)ccc23)cc1` as the molecule, how does the Potency read?
The Potency was “inactive”.

With `O=C(COC(=O)c1ccc(O)cc1O)NNC(=O)c1cccs1` as the molecule, how does the Potency read?
The Potency was “inactive”.

For `COc1ccc(C)cc1N1C(=O)[C@@H]2C[C@H]1CN2Cc1cccc(OC)c1O`, which activity change, negative = growth inhibition is on record?
Its activity change, negative = growth inhibition is -12.7% [at 9.04 µM].

For `CC(=O)N1CCC2(CCCN(Cc3ccccc3)C2)CC1`, which Potency is on record?
The Potency was “inactive”.

For `COc1ccc(-c2cc3ccc(OCc4nn[nH]n4)cc3oc2=O)cc1`, which Potency is on record?
Its Potency is “inactive”.

With `COc1ccccc1NC(=O)c1ccc(N2CC3CC(C2)c2cccc(=O)n2C3)c(NC(=O)c2cccnc2)c1` (stereo not given) as the molecule, how does the Potency read?
Its Potency is “inactive”.

With `COc1ccc(C)cc1S(=O)(=O)Nc1cc2c3c(c1)CCC(=O)N3CCC2` as the molecule, how does the Potency read?
The Potency was “inactive”.

With `Cc1cnc(C(=O)OCC(=O)Nc2ccc(Cl)cc2Cl)cn1` as the molecule, how does the Potency read?
Its Potency is “inactive”.

With `O=C(NCc1ccc(Cl)c(Cl)c1)c1cccnc1` as the molecule, how does the Potency read?
The Potency was “inactive”.

For `CC(NC(=O)c1ccco1)c1ccc2c(c1)OCO2` (stereo not given), which Potency is on record?
The Potency was “inactive”.

With `O=S(=O)(c1ccc2nc(N3CCN(c4cccc(Cl)c4)CC3)ccc2c1)N1CCCCC1` as the molecule, how does the Potency read?
Its Potency is “inactive”.

For `O=C(CNC(=O)OCc1ccccc1)NC1CCCCNC1=O` (stereo not given), which Potency is on record?
The Potency was “inactive”.

For `CC(=O)N(CN1C(=O)C2C3C=CC(C3)C2C1=O)c1cccc(Cl)c1` (stereo not given), which Potency is on record?
The Potency was “inactive”.

Which Potency does the source give for `COc1ccc(Cn2c(-c3ccc(Cl)cc3)c[n+]3ccccc23)cc1` here?
Its Potency is 1.84 µM (active).

With `Cc1cc(-c2n[nH]c(=S)n2-c2ccc(C)c(C)c2)no1` as the molecule, how does the Potency read?
The Potency was “inactive”.

With `COc1ccc(CN2C(=O)C(C)S/C2=N/N=C/c2ccco2)cc1` (stereo not given) as the molecule, how does the Potency read?
The Potency was “inactive”.

With `COc1ccc(CCNC(=O)c2ccc(CSCc3ccc(C)cc3)o2)cc1OC` as the molecule, how does the Potency read?
Its Potency is 14.6 µM (active).

Which Potency does the source give for `Nc1cccc(-c2cncc(N3CCN(Cc4ccccn4)CC3)n2)c1` here?
Its Potency is “inactive”.

Which Potency does the source give for `CC(=O)C1=C(C)NC(=O)NC1c1ccc2c(c1)OCO2` (stereo not given) here?
The Potency was “inactive”.

Which Potency does the source give for `COc1cccc(CNC(=O)C2CCCN(c3ncnc4c3nc3n4CCCCC3)C2)c1` (stereo not given) here?
Its Potency is 23.1 µM (active).

For `CCCN=C1N(C)C[C@@H]2[C@@H]3C(=O)N(Cc4ccccc4)C(=O)[C@@H]3[C@](C)(C(=O)OC)N12`, which Potency is on record?
The Potency was “inactive”.

For `CN(C)c1cc[n+](Cc2ccccc2)cc1`, which Potency is on record?
The Potency was 0.58 µM (active).

For `CC(N)(C(=O)O)c1ccc(-c2nn[nH]n2)cc1` (stereo not given), which Potency is on record?
Its Potency is “inactive”.

With `Cn1c(=O)c2c(SCC(=O)NCC3CCCO3)nc(-c3ccccc3F)nc2n(C)c1=O` (stereo not given) as the molecule, how does the Potency read?
Its Potency is “inactive”.

With `CCOC(=O)C(C)n1cnc2c(nnn2-c2cccc(OC)c2)c1=O` (stereo not given) as the molecule, how does the Potency read?
Its Potency is “inactive”.

For `CC(C)N1C(=O)N(c2ccccc2)C(C)(O)CC1(C)C` (stereo not given), which Potency is on record?
Its Potency is “inactive”.

For `CCSc1ncc(Cl)c(C(=O)Nc2c(C(=O)c3ccccc3)oc3ccccc23)n1`, which Potency is on record?
The Potency was “inactive”.

Which Potency does the source give for `Cc1cccc(C2c3c(n(C)c(=O)n(C)c3=O)N=C3c4ccccc4C(=O)C32)c1` (stereo not given) here?
Its Potency is 8.2 µM (active).

With `COc1ccc(Nc2nc(Cl)nc(NCc3ccco3)n2)cc1` as the molecule, how does the Potency read?
Its Potency is “inactive”.

Which Potency does the source give for `Oc1[nH]c2ccccc2c1N=Nc1c(F)c(F)c(F)c(F)c1F` here?
The Potency was 8.2 µM (active).

Which Potency does the source give for `O=C(CN(C(=O)CNC(=O)c1cccs1)c1cccc(F)c1)NC1CCCCC1` here?
The Potency was “inactive”.

For `CCC(C)(C)n1nnnc1C(c1ccc(OC)c(OC)c1)N1CCN(C(=O)c2ccco2)CC1` (stereo not given), which Potency is on record?
The Potency was “inactive”.

With `CCCCSc1nc2ccccc2[nH]1` as the molecule, how does the Potency read?
The Potency was “inactive”.

For `Cc1nnc(NC(=O)c2ccc3nccnc3c2)s1`, which Potency is on record?
The Potency was “inactive”.

Which Potency does the source give for `COc1ccc(CCN2CC(C(=O)NCCN3CCNC3=O)CCC2=O)cc1` (stereo not given) here?
The Potency was “inactive”.

Which Potency does the source give for `CC(=O)c1sc(N/N=C\c2ccc(C)cc2)nc1C` here?
Its Potency is “inactive”.

With `CCOC(=O)N1CCN(Cc2nc3ccc([N+](=O)[O-])cc3c(=O)n2-c2cccc(OC)c2)CC1` as the molecule, how does the Potency read?
Its Potency is “inactive”.

With `CC1=C(C(=O)N2CCOCC2)CC(CC(=O)NCCCN(C)C)C(=O)N1Cc1ccc(C(C)(C)C)cc1` (stereo not given) as the molecule, how does the Potency read?
Its Potency is “inactive”.

For `O=C(Oc1ccc(Br)cc1)c1cccnc1`, which Potency is on record?
The Potency was “inactive”.

With `Cc1ccc(C)c(C(=O)N2CCC(n3nccc3NC(=O)C3CC3)CC2)c1` as the molecule, how does the Potency read?
Its Potency is “inactive”.

For `CN(C(=O)COC(=O)Cc1ccccc1[N+](=O)[O-])C1CCS(=O)(=O)C1` (stereo not given), which Potency is on record?
The Potency was “inactive”.

For `Cc1c(C(=O)NCCCc2ccccc2)cccc1[N+](=O)[O-]`, which Potency is on record?
The Potency was “inactive”.

With `CCc1ccc(-n2nc(C)c3c(C)cc(=O)n(CC(=O)Nc4ccc(F)cc4C)c32)cc1` as the molecule, how does the Potency read?
The Potency was “inactive”.

Which Potency does the source give for `Cc1cccc(OCC(=O)Nc2ccc(C(=O)O)cc2NC(=O)COc2cccc(C)c2)c1` here?
The Potency was “inactive”.

For `C=C1C([C@@]2(C)C(OC(C)=O)CC(=O)O[C@@](C)(COC(C)=O)C2CC(=O)OC)C(OC=O)C(OC(=O)C(O)C(C)CC)[C@]2(C)C(c3ccoc3)CC(=O)C12O` (stereo not given in full), which Potency is on record?
Its Potency is 2.59 µM (active).

For `CN(C)S(=O)(=O)c1cccc(NC(=O)COC(=O)c2cc(=O)[nH]c(=O)[nH]2)c1`, which Potency is on record?
Its Potency is “inactive”.

For `COc1ccc(CCN2C(=O)C(C)=C(C)C2=O)cc1OC`, which Potency is on record?
Its Potency is “inactive”.

For `CN(Cc1c(F)cccc1Cl)C(=O)CNC(=O)c1ccc2c(c1)OCO2`, which Potency is on record?
Its Potency is “inactive”.

For `Cc1ccccc1CNC(=O)C1CCCN(S(=O)(=O)N(C)c2ccc(F)cc2)C1` (stereo not given), which Potency is on record?
The Potency was 23.1 µM (active).

For `O=C(CN1CCN(S(=O)(=O)c2ccc3ccccc3c2)CC1)NC(=O)NC1CCCCC1`, which Potency is on record?
Its Potency is “inactive”.

Which Potency does the source give for `CC(=O)C1=C(C)NC(=O)NC1c1cc(Br)ccc1OCC#N` (stereo not given) here?
The Potency was “inactive”.

With `Cc1ccc2nc(C)cc(N/N=C/c3ccc(F)cc3)c2c1` as the molecule, how does the Potency read?
The Potency was “inactive”.

Which Potency does the source give for `COc1cc(CC(=O)N2CCC(n3nccc3NC(=O)C3CC3)CC2)cc(OC)c1OC` here?
The Potency was “inactive”.

Which Potency does the source give for `Cc1nn(-c2ccccc2)c2c1C(c1ccc(F)cc1)C(C#N)=C(N)O2` (stereo not given) here?
The Potency was “inactive”.

For `CCOc1ccc(C)cc1S(=O)(=O)NC1CCCCCC1`, which Potency is on record?
Its Potency is “inactive”.

With `CCOc1ccc(C(=O)Nc2cccc(-c3ccc4nncn4n3)c2)cc1` as the molecule, how does the Potency read?
The Potency was 20.6 µM (active).

With `CCOc1ccccc1NC(=O)Cn1nnc(C(=O)NCc2cccs2)c1N` as the molecule, how does the Potency read?
Its Potency is 5.2 nM (active) and 130 nM (active).

Which Potency does the source give for `O=C(N/N=C\c1ccc(Br)cc1)c1ccc(Cn2cccn2)o1` here?
Its Potency is “inactive”.

Which Potency does the source give for `Cc1cccc(C)c1NC(=O)CNC(=O)c1ccc(N2CCOCC2)c([N+](=O)[O-])c1` here?
The Potency was “inactive”.

With `CC(=O)Nc1cccc(-c2cc3nc(NCc4cccnc4)n(C)c(=O)c3s2)c1` as the molecule, how does the Potency read?
The Potency was “inactive”.
